# According to ChEMBL document CHEMBL3988442, “University of Dundee, Small-Polar-MMV Screening Library” (2021):
# Organism: Homo sapiens
# Test: To identify inhibition of the IFN signalling (Jak-Stat) pathway via expression of an eGFP reporter gene under the control of an IFN-stimulated response element (ISRE) containing MxA promoter.
# Assay type: functional
# Design: scale not given: direction of the effect not stated beside the values
# Settings: 30 µM
row,SMILES,Percent Effect
1,CNC(=O)c1cc2c(nc1NCC(C)C)CCN(S(=O)(=O)C1CC1)CC2,-2.8%
2,COCCN(C)CC(=O)N1C[C@H]2CC[C@@H]1CN(C(=O)c1ccncc1)C2,27.7%
3,Cc1nn(CC(C)C)c(N(C)C)c1CNCc1cc2ccccc2[nH]1,2.34%
4,CN(C)Cc1ccnc(C2CCCN2Cc2ccncc2)n1 (stereo not drawn),7.82%
5,O=C([C@H]1COC[C@H]2CN(Cc3ccco3)C[C@H]21)N1CCCO1,-0.652%
6,Cc1cc(C)c(CNC(=O)C2CCCN(c3cnccn3)C2)c(=O)[nH]1 (stereo not drawn),-8.19%
7,COCCNC(=O)C[C@@H]1COC[C@H]2CN(C(=O)c3cnccn3)C[C@@H]12,21.4%
8,CN(C)[C@@H]1CCN(c2ncccn2)[C@H]1Cc1ccncc1,-12.2%
9,CC(CNCc1ccncc1)Oc1ccccn1 (stereo not drawn),2.27%
10,COc1ncccc1CN1Cc2nnn(C)c2C(COCC2CC2)C1 (stereo not drawn),2.8%
11,Cc1noc2nc(C3CCN(Cc4ccncc4)CC3)cc(C(F)F)c12,39.2%
12,CSc1ncccc1C(=O)N1C[C@H]2CC[C@@H]1CN(c1cnccn1)C2,-1.66%
13,CC(C(=O)Nc1ccc(N2CCCC2)nc1)n1ccnc1 (stereo not drawn),28.6%
14,Cc1ccc(Cl)cc1C(=O)N1CCC2(CC1)c1ccccc1[C@@H](N)[C@@H]2O,2.23%
15,Cc1nc(CN2CCN(C(=O)c3ccn(C)c(=O)c3)CC2)cs1,10.6%
16,CNS(=O)(=O)c1ccc(C(=O)N2CCCC2c2ccccc2)o1 (stereo not drawn),-6.57%
17,CS(=O)(=O)NCC1CCCCN1C(=O)Nc1cccnc1N1CCCC1 (stereo not drawn),2.36%
18,Cc1cccc(N2CCN(CCNC(=O)C(C)n3cncn3)CC2)c1 (stereo not drawn),9.51%
19,CCn1nc(CC(C)C)cc1C(=O)NCCCOC,3.12%

# Biological target: T1, Tyrosyl-tRNA synthetase, putative (Trypanosoma cruzi (strain CL Brener)) (UniProt Q4DSP6)
# T1 sequence (whole entry): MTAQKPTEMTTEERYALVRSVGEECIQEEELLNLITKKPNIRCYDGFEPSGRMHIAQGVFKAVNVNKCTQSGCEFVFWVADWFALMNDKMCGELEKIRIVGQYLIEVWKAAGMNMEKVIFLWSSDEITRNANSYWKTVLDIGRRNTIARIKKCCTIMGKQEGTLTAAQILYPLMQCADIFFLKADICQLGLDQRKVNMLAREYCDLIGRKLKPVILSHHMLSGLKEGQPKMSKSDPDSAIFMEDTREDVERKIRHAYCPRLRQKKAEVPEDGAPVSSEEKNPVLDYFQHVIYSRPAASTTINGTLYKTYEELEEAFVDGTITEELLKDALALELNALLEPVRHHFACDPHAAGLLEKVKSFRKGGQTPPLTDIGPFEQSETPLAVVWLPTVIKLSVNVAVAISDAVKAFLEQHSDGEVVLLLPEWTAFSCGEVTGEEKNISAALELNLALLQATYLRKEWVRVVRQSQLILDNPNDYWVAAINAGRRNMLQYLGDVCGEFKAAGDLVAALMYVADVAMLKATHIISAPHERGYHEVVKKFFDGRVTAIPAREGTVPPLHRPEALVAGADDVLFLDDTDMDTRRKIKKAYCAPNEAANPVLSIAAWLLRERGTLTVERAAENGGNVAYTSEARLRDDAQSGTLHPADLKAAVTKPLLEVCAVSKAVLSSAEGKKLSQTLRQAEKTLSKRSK
# Test: Trypanosoma cruzi tyrosyl tRNA synthetase (TcYRS) _High Tyrosine SOP; also: in the data most compounds retested in dose-response had high values
# Assay type: functional
# Design: scale not given: direction of the effect not stated beside the values
# Settings: 30 µM
row,SMILES,Percent Effect
1,COCCNC(=O)C(C)n1cc(Br)cn1 (stereo not drawn),9.68%
2,Cn1nccc1C1CCN(Cc2csc(-c3ncccn3)n2)CC1,11.9%
3,Cc1ccc(NS(=O)(=O)CC2=NC(=O)n3cccc3C2=O)cc1,-10.6%
4,COc1ccc(C)cc1S(=O)(=O)NCC(c1cccn1C)N(C)C (stereo not drawn),5.38%
5,CSc1ccc(CNC(c2ccccc2)c2nccn2C)cc1 (stereo not drawn),10.9%
6,CCCNC(=O)N1CCN(Cc2cc(C)no2)CC1,8.37%
7,CN(Cc1ccco1)Cc1ccccc1CNC(=O)c1ccncc1,2.65%
8,CCc1c(C)sc(NC(=O)CN2CCN(CC)CC2)c1C(=O)OC,0%
9,COc1ccc(CN(Cc2cncn2C)CC2CCCO2)cc1OC (stereo not drawn),5.38%
10,O=c1ccc(-c2cccs2)nn1CN1CCN(Cc2ccccc2)CC1,3.17%
11,COCC1Cn2nnc(-c3cnn(C)c3)c2CN1Cc1ccc(C)s1 (stereo not drawn),6.93%
12,CC1CCCCN1c1nc2c(c(=O)[nH]1)CCN(Cc1cccnc1)C2 (stereo not drawn),3.23%
13,O=C(Nc1ccccc1)C1CN(CC2CC2)CC12CCOCC2 (stereo not drawn),-3.12%
14,COCCN1C[C@H]2CC[C@@]3(N=C(C)N(CC4CC4)C3=O)[C@H]2C1,6.93%
15,CC(C)c1cc(C(=O)N2CCN(Cc3ccsc3)CC2)n[nH]1,4.3%
16,CCc1c(C(=O)NC2CCS(=O)(=O)C2)cnn1-c1ccc(F)cc1 (stereo not drawn),7.39%
17,CS(=O)(=O)N1CCCC12CCCN(S(=O)(=O)c1cc(F)cc(F)c1)C2 (stereo not drawn),0%
18,COc1ccc(C2CCCCCN2S(=O)(=O)N(C)C)cc1 (stereo not drawn),2.1%
19,CC(Cn1ccnc1)NC(=O)NCCNC(=O)C(C)C (stereo not drawn),3.43%
20,O=C(NCCCn1cncn1)NCC(c1ccco1)N1CCCCC1 (stereo not drawn),4.76%

row,SMILES,Percent Effect
1,CNC(=O)c1cc2c(nc1NCC(C)C)CCN(S(=O)(=O)C1CC1)CC2,2.15%
2,COCCN(C)CC(=O)N1C[C@H]2CC[C@@H]1CN(C(=O)c1ccncc1)C2,6.01%
3,Cc1nn(CC(C)C)c(N(C)C)c1CNCc1cc2ccccc2[nH]1,13.3%
4,CN(C)Cc1ccnc(C2CCCN2Cc2ccncc2)n1 (stereo not drawn),3.23%
5,O=C([C@H]1COC[C@H]2CN(Cc3ccco3)C[C@H]21)N1CCCO1,6.25%
6,Cc1cc(C)c(CNC(=O)C2CCCN(c3cnccn3)C2)c(=O)[nH]1 (stereo not drawn),-0.49%
7,COCCNC(=O)C[C@@H]1COC[C@H]2CN(C(=O)c3cnccn3)C[C@@H]12,9.38%
8,CN(C)[C@@H]1CCN(c2ncccn2)[C@H]1Cc1ccncc1,1.07%
9,CC(CNCc1ccncc1)Oc1ccccn1 (stereo not drawn),4.23%
10,COc1ncccc1CN1Cc2nnn(C)c2C(COCC2CC2)C1 (stereo not drawn),4.23%
11,Cc1noc2nc(C3CCN(Cc4ccncc4)CC3)cc(C(F)F)c12,2.15%
12,CSc1ncccc1C(=O)N1C[C@H]2CC[C@@H]1CN(c1cnccn1)C2,5.38%
13,CC(C(=O)Nc1ccc(N2CCCC2)nc1)n1ccnc1 (stereo not drawn),5.42%
14,Cc1ccc(Cl)cc1C(=O)N1CCC2(CC1)c1ccccc1[C@@H](N)[C@@H]2O,6.88%
15,Cc1nc(CN2CCN(C(=O)c3ccn(C)c(=O)c3)CC2)cs1,9.38%
16,CNS(=O)(=O)c1ccc(C(=O)N2CCCC2c2ccccc2)o1 (stereo not drawn),6.4%
17,CS(=O)(=O)NCC1CCCCN1C(=O)Nc1cccnc1N1CCCC1 (stereo not drawn),5.32%
18,Cc1cccc(N2CCN(CCNC(=O)C(C)n3cncn3)CC2)c1 (stereo not drawn),7.39%
19,CCn1nc(CC(C)C)cc1C(=O)NCCCOC,5.26%
